In PubChem BioAssay AID588579 (National Center for Advancing Translational Sciences (NCATS), 2011):
Where “and” joins values, the source holds several entries; their conditions need not be identical. Equal entries are not always repeated. In all, about 400,000 compounds went through this assay and about 2,200 (0.55%) were called active. Entries that show only a call come without a potency. Another 1% or so got no clear call; they are omitted. Calls follow the shape of the dose curve; as a rule, active = well fitted inhibition curve with a large enough effect; inconclusive = small, poorly fitted or top-dose-only effect, or another doubt; inactive = no such curve, though single readings can be large or run the other way. This excerpt belongs to a sample that is enriched for actives.

What follows are compounds tested against DNA polymerase kappa (Homo sapiens) (UniProt Q9UBT6) (assay: qHTS for Inhibitors of Polymerase Kappa). Details: purified Pol kappa, fluorescent DNA synthesis assay, 10 min; series mostly up to 107 µM.
Experimental: The processing and repair of DNA interstrand crosslinks (ICL) in eukaryotic cells are extremely complex, potentially involving multiple DNA repair and damage tolerance pathways, including homologous recombination, nucleotide excision repair, translesion synthesis (TLS), and cell cycle checkpoints.
To that end, in a collaboration between the Oregon Health & Science University and the NIH Chemical Genomics Center a 1536-well high-throughput screen was developed. This fluorescent screen was assayed against the NIH Molecular Libraries Small Molecule Repository (MLSMR) to discover inhibitors of Pol Kappa.
NIH Chemical Genomics Center [NCGC]
NIH Molecular Libraries Probe Centers Network [MLPCN]
Assay Submitter (PI): Stephen Lloyd, Oregon Health & Science University
Three microliters of reagents (buffer in column 3 and 4 as negative control and 10 nM Pol kappa in columns 1, 2, and 5-48) were dispensed into a 1536-well black solid-bottom plate. Compounds (23 nL) were transferred via Kalypsys pin tool equipped with 1536-pin array. The plates were then incubated for 15 min at room temperature, and 1 uL substrate (50 nM final concentration) were then added to start the reaction and kinetically read twice at 0 min and 10 min on the Viewlux reader
Potency is read from the fitted curve at half-maximal effect.

Chain of DNA polymerase kappa (Homo sapiens) (Q9UBT6 whole entry, looked up): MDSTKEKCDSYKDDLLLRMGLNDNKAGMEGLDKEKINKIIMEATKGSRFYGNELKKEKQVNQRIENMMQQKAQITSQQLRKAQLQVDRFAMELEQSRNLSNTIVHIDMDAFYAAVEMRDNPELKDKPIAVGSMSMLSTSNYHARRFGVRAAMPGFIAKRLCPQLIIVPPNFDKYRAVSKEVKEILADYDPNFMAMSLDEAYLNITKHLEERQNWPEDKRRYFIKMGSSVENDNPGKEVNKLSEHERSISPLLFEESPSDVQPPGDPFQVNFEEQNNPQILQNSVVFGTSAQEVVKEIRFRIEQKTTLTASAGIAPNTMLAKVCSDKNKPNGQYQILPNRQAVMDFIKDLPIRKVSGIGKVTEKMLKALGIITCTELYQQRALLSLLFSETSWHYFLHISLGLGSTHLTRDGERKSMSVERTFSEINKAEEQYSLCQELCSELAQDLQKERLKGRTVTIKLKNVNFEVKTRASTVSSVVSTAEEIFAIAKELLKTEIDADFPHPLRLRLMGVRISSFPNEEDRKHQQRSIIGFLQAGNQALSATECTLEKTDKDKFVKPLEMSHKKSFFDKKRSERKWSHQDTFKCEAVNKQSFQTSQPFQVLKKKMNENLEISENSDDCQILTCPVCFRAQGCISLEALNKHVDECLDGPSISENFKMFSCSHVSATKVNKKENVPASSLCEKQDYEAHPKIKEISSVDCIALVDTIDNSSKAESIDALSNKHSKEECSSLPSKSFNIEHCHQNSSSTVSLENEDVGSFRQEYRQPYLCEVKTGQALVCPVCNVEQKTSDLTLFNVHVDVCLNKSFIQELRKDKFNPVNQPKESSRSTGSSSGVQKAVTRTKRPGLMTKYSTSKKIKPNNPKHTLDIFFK

| Compound | Potency | activity, negative = inhibition |
| --- | --- | --- |
| C=C[C@](C)(O)CCC1C(=C)CCC2[C@@](C)(CO)CCC[C@@]12C (stereo not given in full) | inactive | – |
| COC(=O)N1CCC[C@@]2(CCN(C(=O)NC(C)C)C2)C1 | inactive | – |
| CCOc1ccc(NC(=O)c2ncoc2-c2ccco2)cc1 | – | -6.29% [at 60.1 µM] (inactive) |
| CCc1nnc(NC(=O)CCC(=O)NCc2ccccc2OC)s1 | inactive | – |
| O=C(Nc1cccc(F)c1)N1CCC2(CC1)CCN(S(=O)(=O)c1ccccc1)CC2 | inactive | – |
| COc1ccc(/C=C/c2ccnc3ccccc23)cc1OC | inactive | – |
| Clc1ccccc1CSc1nncn2c1cc1occc12 | inactive | – |
| COc1ccc(Br)cc1/C=N/Nc1ccc(S(=O)(=O)Nc2ccccc2C(=O)O)cc1[N+](=O)[O-] | 39.8 µM (active) | – |
| O=C(NC(=S)Nc1ncccn1)c1ccccc1Br | inactive | – |
| COc1ccccc1-c1cc(NCc2cccs2)ncn1 | inactive | – |
| c1ccc2c(Nc3ccncc3)nc(-c3ccoc3)nc2c1 | 28.2 µM (active) | – |
| C=C1c2c(Cl)ccc(O)c2C(O)=C2C(=O)[C@]3(O)C(O)=C(C(N)=O)C(=O)[C@@H](N(C)C)[C@@H]3[C@@H](O)C12 (stereo not given in full) | 3.98 µM (active) | – |
| O=c1c(-c2cccs2)nc2cnc(Oc3ccccc3)nc2n1-c1ccccc1 | inactive | – |
| O=c1nc2s/c(=C\c3ccco3)c(=O)n2nc1Cc1ccccc1 | 31.6 µM (active) | – |
| COc1ccc(C(=O)N2CCC3(CC2)CCN(c2ccccn2)CC3)cc1 | inactive | – |
| COc1ccc(-c2oc3ncnc(NCCCO)c3c2-c2ccc(OC)cc2)cc1 | inactive | – |
| Cc1ccc(Nc2nnc(-c3ccc(C)c(S(=O)(=O)N4CCCCC4)c3)c3ccccc23)cc1 | inactive | – |
| Cc1c(CCO)sc[n+]1CC(=O)c1ccc2ccccc2c1 | inactive | – |
| O=C(Nc1ccccc1C(F)(F)F)c1nc(S(=O)(=O)Cc2ccccc2F)ncc1Cl | inactive | – |
| O=c1c(-c2ccc(F)cc2)nc2cnc(N3CCOCC3)nc2n1-c1ccccc1 | inactive | – |
| CCC(C)Cn1c(O)cc2nn(-c3nc4ccccc4s3)c(=O)c-2c1C (stereo not given) | 25.1 µM (active) | – |
| COc1ccc(Cl)cc1NC(=O)CCC(=O)c1ccc(C)cc1 | inactive | – |

| Compound | Potency | activity, negative = inhibition |
| --- | --- | --- |
| COc1cccc(-c2cc(=O)c3cc(NC(=O)c4ccc(C)cc4)ccc3[nH]2)c1 | inactive | – |
| CC[C@]1([C@H]2O[C@@H]([C@@H]3O[C@](O)(CO)[C@@H](C)C[C@H]3C)C[C@H]2C)CC[C@@H]([C@]2(C)CC[C@@]3(C[C@@H](O)[C@@H](C)[C@@H]([C@H](C)[C@H](OC)[C@H](C)C(=O)O)O3)O2)O1 | – | -5.79% [at 19.4 µM] (inactive) |
| CC(C)C(NS(=O)(=O)c1ccc(-c2ccc(Br)cc2)cc1)C(=O)O (stereo not given) | inactive | – |
| COc1ccc(CCC(=O)c2c(O)cc(OC3OC(CO)C(O)C(O)C3O[C@@H]3OC(C)C(O)C(O)C3O)cc2O)cc1O (stereo not given in full) | inactive | – |
| CCN(c1ccc(Cl)cc1)S(=O)(=O)c1nnc(NC(=O)c2ccco2)s1 | inactive | – |
| COC(=O)c1ccc2c(c1)N(CC(=O)Nc1ccc(C)c(C)c1)C(=O)c1ccccc1S2 | – | -9.25% [at 60.1 µM] (inactive) |
| COc1ccc2[nH]c3c(C)c4cc[n+](C)cc4c(C)c3c2c1 | 2.38 µM (active) and 11.2 µM (active) | – |
| CN(C(=N)N)c1ccc(/C=C2\C=Cc3ccccc32)cc1 | inactive | – |
| N#Cc1ccc[n+](CC(=O)c2ccc(F)cc2)c1 | inactive | – |
| Cc1ccc(/C([O-])=C(/C(=S)NCc2ccco2)[n+]2ccccc2)cc1[N+](=O)[O-] | 25.1 µM (active) | – |
| C/C=C/C=N/NC(=O)c1ccncc1 | – | -3.32% [at 19.4 µM] (inactive) |
| CC1(C)N=C(SCc2ccccc2Cl)c2ccccc2N1 | inactive | – |
| Nc1ncn(C2OC(CO)C(O)C2O)c(=O)n1 (stereo not given) | – | 0% [at 60.1 µM] (inactive) |
| CCOc1ccccc1C1NC(=O)NC(C)=C1C(=O)OCc1ccco1 (stereo not given) | inactive | – |
| C=C1C=C(C(F)F)n2ncc(C(=O)NCCc3ccccc3OC)c2N1 | inactive | – |
| COc1cc2nc(N3CCCN(C)CC3)nc(NC3CC3)c2cc1OC | inactive | – |
| O=C(Nc1ccc([N+](=O)[O-])cc1)c1cnn2c1NC(=C1CC1)C=C2C(F)F | inactive | – |
| CN(c1ccccc1)S(=O)(=O)c1ccc(Cl)c(C(=O)OCC(=O)N2CCOCC2)c1 | inactive | – |
| Cc1ccc(-c2nn(-c3ccccc3)cc2/C=C2\SC(=S)N(CCCCCC(=O)O)C2=O)o1 | 79.4 µM (active) | – |
| COc1ccc(Oc2ncc3nc(C)c(=O)n(-c4ccccc4)c3n2)cc1 | inactive | – |
| Nc1nc2nc(Cl)[nH]c2c(=O)[nH]1 | inactive | – |
| H-EHIPA-OH | inactive | – |

| Compound | Potency | activity, negative = inhibition |
| --- | --- | --- |
| N#Cc1ccc(CN2CCCC3(CCN(C(=O)c4ccco4)CC3)C2)cc1 | inactive | – |
| CC1OC(OCC2OC(Oc3c(-c4ccc(O)c(O)c4)oc4cc(O)cc(O)c4c3=O)C(O)C(O)C2O)[C@@H](O)C(O)C1O (stereo not given in full) | 10 µM (active) | – |
| COc1ccc(NC(=O)CSc2nc3ccccc3[nH]2)cc1 | inactive | – |
| CCNc1ncc2ncc(=O)n(Cc3cccc(OC)c3)c2n1 | inactive | – |
| O=c1ccc2c(-c3ccccc3S(=O)(=O)O)c3ccc(O)c(O)c3oc-2c1O | 0.708 µM (active) | – |
| Clc1cccc[n+]1CCCC[n+]1ccccc1Cl | inactive | – |
| CC(=O)Nc1ccc(S(=O)(=O)NC2(C(F)(F)F)C(=O)NC(C)=C2C#N)cc1 (stereo not given) | 79.4 µM (active) | – |
| COc1cc(/C=C/C(=O)OCC(=O)Nc2cccc(Oc3ccccc3)c2)ccc1O | inactive | – |
| Cc1nc(SCC(=O)N2CCN(c3ccccc3)CC2)[nH]c(=O)c1C | inactive | – |
| Cc1ccc(/C=C(\C#N)C(=O)Nc2cc(C)ccc2C)cc1 | inactive | – |
| Cc1c(S(=O)(=O)O)oc2c1C(=O)C(=O)c1c-2ccc2c1CCCC2(C)C | 35.5 µM (active) | – |
| COCCNC(=O)Nc1ccc2nc(-c3ccco3)c(-c3ccco3)nc2c1 | 3.16 µM (active) | – |
| COc1ccc(C2=Nn3c(nnc3-c3ccccc3OC)SC2)cc1OC1CCCC1 | 39.8 µM (active) | – |
| CN(c1ccccc1)S(=O)(=O)c1ccc(Cl)c(C(=O)OCC(=O)NCc2ccco2)c1 | 79.4 µM (active) | – |
| CC(C)(C)n1ncc2c(=O)n(Cc3ccc(C(=O)c4ccccc4)cc3)cnc21 | inactive | – |
| Cc1noc2ncnc(NCc3ccccc3Cl)c12 | inactive | – |
| Cc1nc2cnc(N3CCN(C)CC3)nc2n(CCC#N)c1=O | inactive | – |
| COc1c2c(cc3occ(-c4ccc5c(c4)OCO5)c(=O)c13)OC(C)(C)C=C2 | – | -13.4% [at 60.1 µM] (inactive) |
| CC(=O)OC1CCC2(O)CC1(C)CCC1C2CC1(C)C (stereo not given) | – | -9.88% [at 60.1 µM] (inactive) |
| CCCCC/C=C\C/C=C\CCCCCCCCCC(=O)O | – | 1.81% [at 19.4 µM] (inactive) |
| O=C(c1ccc(NS(=O)(=O)c2ccc3[nH]c(=O)[nH]c3c2)cc1)N1CCCCC1 | inactive | – |
| COc1ccc(-c2nc3cnc(OC)nc3n(Cc3ccc(F)cc3)c2=O)cc1 | inactive | – |

| Compound | Potency | activity, negative = inhibition |
| --- | --- | --- |
| O=c1ccn([C@@H]2O[C@H](COP(=O)(O)OP(=O)(O)OP(=O)(O)O)[C@@H](O)[C@H]2O)c(=O)[nH]1 | – | 4.9% [at 19.4 µM] (inactive) |
| Nc1nc2c(nc(Cl)n2C2OC(CO)C(O)C2O)c(=O)[nH]1 (stereo not given) | inactive | – |
| CC(C)(C)c1ccc(C(=O)C[n+]2cccc3cc(Cl)ccc32)cc1 | inactive | – |
| O=C(c1cc(C(F)(F)F)cc(C(F)(F)F)c1)N1CCC2(CCCN(c3ccccn3)C2)CC1 | – | -9.22% [at 60.1 µM] (inactive) |
| Cc1ccc(CNC(=O)CSC2=Nc3ccccc3C3=NC(C)C(=O)N23)cc1 (stereo not given) | inactive | – |
| CCN(C(=O)COC(=O)CCC(=O)c1cccs1)C1CCCCC1 | inactive | – |
| CS(=O)(=O)N1CCC2(CCN(c3ccncc3)CC2)CC1 | inactive | – |
| Cc1ccc(Cl)cc1NC(=O)CCS(=O)(=O)c1ccc(Br)s1 | inactive | – |
| CCOc1cccc(CC(=O)N2CCc3c([nH]c4ccccc34)C2c2ccc(F)cc2)c1OCC (stereo not given) | inactive | – |
| CN(C)c1cccc2ccccc12 | inactive | – |
| O=C1COc2c1ccc(O)c2O | 25.1 µM (active) | – |
| CC1(C)O[C@@H]2C[C@@H]3[C@H]4C[C@@H](F)C5=CC(=O)C=C[C@]5(C)[C@@]4(F)[C@@H](O)C[C@]3(C)[C@]2(C(=O)CO)O1 | inactive | – |
| Cc1nnc2n1N=C(c1ccc3c(c1)NC(=O)CO3)CS2 | inactive | – |
| CN1CCN(/[N+]([O-])=N/Oc2ccc([N+](=O)[O-])cc2[N+](=O)[O-])CC1 | inactive | – |
| CO/N=C(\C(=O)N[C@@H]1C(=O)N2C(C(=O)O)=C(COC(C)=O)CS[C@H]12)c1csc(N)n1 (stereo in doubt) | 35.5 µM (active) and 79.4 µM (active) and 39.8 µM (active) | – |
| Cc1ccc(-c2nnc(Nc3ccc(C(=O)N(C)C)cc3)c3ccccc23)cc1S(N)(=O)=O | inactive | – |
| O=C(/C=C/c1ccco1)NC(=S)Nc1ccccc1Br | 50.1 µM (active) | – |
| COc1c(O)cc2oc(-c3ccc(O)c(O)c3)cc(=O)c2c1O | 5.01 µM (active) and 752 nM (active) | – |
| COc1ccccc1CCn1c(=O)c(-c2cn(C)c3ccccc23)nc2cncnc21 | inactive | – |
